Three molecules from PubChem BioAssay (EPA / NIEHS) can be followed below.

Active and inactive are the calls of the source. The calls were made as follows: active = hit-call score of the fitted dose curve at least 0.9, where 1 is the maximum; inactive = score below 0.9.

The term AC50 denotes the midpoint of the concentration-response curve, whichever way the signal moves.

Conditions in all cases: mRNA level, 48 h; actives raise or lower the signal
Read-out in experiment [1]: Cyclin D2 (CCND2), CCND2 (gene 894)
Briefly: LTEA_HepaRG_CCND2: Life Technologies and Expression Analysis (LTEA) Assay for Cyclin D2 (CCND2) using HepaRG (AID 2283449).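 Also: CCND2 transcript measured by TaqMan qRT-PCR and normalised to three housekeeping genes.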 In a few lines: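 Chemicals in 0.5% DMSO, eight half-log concentrations from 100 uM top, were applied in duplicate for 48 h to human HepaRG cells in serum-free induction medium. CCND2 mRNA by TaqMan qRT-PCR, normalised to ACTB/GAPDH/POLR2A; bidirectional fit versus DMSO.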

Read-out in experiment [2]: Cyclin Dependent Kinase Inhibitor 1A (CDKN1A), CDKN1A (gene 1026)
Kind of experiment: LTEA_HepaRG_CDKN1A: Life Technologies and Expression Analysis (LTEA) Assay for Cyclin Dependent Kinase Inhibitor 1A (CDKN1A) using HepaRG (AID 2283450). An outline of the steps:
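Gain or loss of CDKN1A transcript is scored by bidirectional fitting against 0.5% DMSO vehicle. Human HepaRG cultures receive chemicals for 48 h across an 8-point series peaking at 100 uM; expression comes from qRT-PCR.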

Read-out in experiment [3]: Cyclin D1 (CCND1), CCND1 (gene 595)
Briefly: LTEA_HepaRG_CCND1: Life Technologies and Expression Analysis (LTEA) Assay for Cyclin D1 (CCND1) using HepaRG (AID 2283451). An outline of the steps: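 Expression change is measured by qRT-PCR in HepaRG cells after 48 h treatment across eight concentrations topping at 100 uM, with duplicate wells and DMSO (0.5%) serving as baseline for bidirectional fitting.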

Read-out in experiment [4]: catalase (CAT), CAT (gene 847)
Kind of experiment: LTEA_HepaRG_CAT: Life Technologies and Expression Analysis (LTEA) Assay for catalase (CAT) using HepaRG (AID 2283452). An outline of the steps: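 HepaRG cells in serum-free induction medium, 0.5% DMSO vehicle, exposed 48 h in duplicate over 8 half-log concentrations from 100 uM. CAT mRNA measured by qRT-PCR, normalized to ACTB, GAPDH, POLR2A; bidirectional fit versus DMSO.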

Read-out in experiment [5]: flavin-containing dimethylaniline monooxygenases 3 (FMO3), FMO3 (gene 2328)
Kind of experiment: LTEA_HepaRG_FMO3: Life Technologies and Expression Analysis (LTEA) Assay for flavin-containing dimethylaniline monooxygenases 3 (FMO3) using HepaRG (AID 2283453). In a few lines: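 Differentiated HepaRG cells in serum-free induction medium, exposed 48 h in duplicate to 8 half-log concentrations up to 100 uM in 0.5% DMSO. FMO3 mRNA by qRT-PCR, normalized to ACTB, GAPDH, POLR2A; bidirectional fit vs DMSO.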

Read-out in experiment [6]: Cytochrome P450 (CYP1A1), CYP1A1 (gene 1543)
Kind of experiment: LTEA_HepaRG_CYP1A1: Life Technologies and Expression Analysis (LTEA) Assay for Cytochrome P450 (CYP1A1) using HepaRG (AID 2283454). In a few lines:
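Using HepaRG cultures with 0.5% DMSO as vehicle, eight-concentration exposures (max 100 uM) lasted 48 h. Transcript levels were measured by TaqMan qRT-PCR and normalized to ACTB, GAPDH and POLR2A.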

Read-out in experiment [7]: CFLAR gene, CFLAR (gene 8837)
Kind of experiment: LTEA_HepaRG_CFLAR: Life Technologies and Expression Analysis (LTEA) Assay for CFLAR gene using HepaRG (AID 2283455). In a few lines:
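Differentiated HepaRG cells in serum-free induction medium were exposed 48 h in duplicate to eight half-log concentrations up to 100 uM in 0.5% DMSO; mRNA measured by TaqMan qRT-PCR, normalized to ACTB, GAPDH, POLR2A; bidirectional fitting versus DMSO.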

Read-out in experiment [8]: Forkhead box O1 (FOXO1), FOXO1 (gene 2308)
Kind of experiment: LTEA_HepaRG_FOXO1: Life Technologies and Expression Analysis (LTEA) Assay for Forkhead box O1 (FOXO1) using HepaRG (AID 2283456). An outline of the steps: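 Differentiated HepaRG cells, in serum-free induction medium with 0.5% DMSO, exposed 48 h in duplicate to 8-point half-log series from 100 uM. FOXO1 mRNA measured by TaqMan qRT-PCR, normalized to ACTB, GAPDH, POLR2A; bidirectional fit versus DMSO.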

Read-out in experiment [9]: growth arrest and DNA damage 45 (GADD45A), GADD45A (gene 1647)
Kind of experiment: LTEA_HepaRG_GADD45A: Life Technologies and Expression Analysis (LTEA) Assay for growth arrest and DNA damage 45 (GADD45A) using HepaRG (AID 2283458). In a few lines: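 Cells plated and cultured 48 h, switched to serum-free induction medium, then dosed for 48 h (100 uM top, half-log dilutions, 0.5% DMSO). RNA was isolated and transcript measured by Fluidigm qRT-PCR.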

Read-out in experiment [10]: Forkhead box O3 (FOXO3), FOXO3 (gene 2309)
Briefly: LTEA_HepaRG_FOXO3: Life Technologies and Expression Analysis (LTEA) Assay for Forkhead box O3 (FOXO3) using HepaRG (AID 2283459). In a few lines:
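Differentiated human HepaRG cells, 48 h post-plating, exposed in duplicate for 48 h in serum-free induction medium; 8-point half-log series from 100 uM in 0.5% DMSO. FOXO3 mRNA by TaqMan qRT-PCR, normalized to ACTB/GAPDH/POLR2A; bidirectional fit versus DMSO.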

Read-out in experiment [11]: ABC Transporter (ABCB1), ABCB1 (gene 5243)
Kind of experiment: LTEA_HepaRG_ABCB1: Life Technologies and Expression Analysis (LTEA) Assay for ABC Transporter (ABCB1) using HepaRG (AID 2283460). In a few lines: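 HepaRG cells exposed in duplicate for 48 h in serum-free induction medium to eight half-log concentrations up to 100 uM in 0.5% DMSO. ABCB1 mRNA quantified by qRT-PCR, normalised to ACTB, GAPDH and POLR2A; fitted bidirectionally versus DMSO.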

Read-out in experiment [12]: growth arrest and DNA damage 45 (GADD45B), GADD45B (gene 4616)
Briefly: LTEA_HepaRG_GADD45B: Life Technologies and Expression Analysis (LTEA) Assay for growth arrest and DNA damage 45 (GADD45B) using HepaRG (AID 2283461). An outline of the steps: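 Human HepaRG monolayers receive chemicals for 48 h at eight half-log concentrations, highest 100 uM, in 0.5% DMSO. Expression is measured by TaqMan qRT-PCR and normalized to ACTB, GAPDH and POLR2A.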

Read-out in experiment [13]: ABC Transporter (ABCB11), ABCB11 (gene 8647)
Briefly: LTEA_HepaRG_ABCB11: Life Technologies and Expression Analysis (LTEA) Assay for ABC Transporter (ABCB11) using HepaRG (AID 2283463). In a few lines:
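Differentiated human HepaRG cells in serum-free induction medium, dosed in duplicate for 48 h. Eight-point half-log series from 100 uM in 0.5% DMSO; ABCB11 mRNA by qRT-PCR, normalized to ACTB, GAPDH, POLR2A, fitted bidirectionally versus DMSO.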

Read-out in experiment [14]: ABC Transporter (ABCC2), ABCC2 (gene 1244)
Kind of experiment: LTEA_HepaRG_ABCC2: Life Technologies and Expression Analysis (LTEA) Assay for ABC Transporter (ABCC2) using HepaRG (AID 2283464). In a few lines:
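After plating and 48 h culture, HepaRG medium is replaced with serum-free induction medium and chemicals are added (8 concentrations, max 100 uM, 0.5% DMSO) for 48 h. Total RNA then undergoes qRT-PCR for ABCC2 with housekeeping normalization.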

Read-out in experiment [15]: Broad substrate specificity ATP-binding cassette transporter ABCG2 (Homo sapiens) (UniProt Q9UNQ0)
Briefly: LTEA_HepaRG_ABCG2: Life Technologies and Expression Analysis (LTEA) Assay for ABC Transporter (ABCG2) using HepaRG (AID 2283465). In a few lines:
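Differentiated HepaRG cells were exposed for 48 h in serum-free induction medium to 8 half-log concentrations, top 100 uM, in 0.5% DMSO. ABCG2 mRNA was measured by qRT-PCR, normalized to ACTB, GAPDH and POLR2A, with bidirectional fitting versus DMSO.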

Read-out in experiment [16]: ATP-citrate lyase (ACLY), ACLY (gene 47)
Kind of experiment: LTEA_HepaRG_ACLY: Life Technologies and Expression Analysis (LTEA) Assay for ATP-citrate lyase (ACLY) using HepaRG (AID 2283466). In a few lines: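 Differentiated HepaRG cells exposed 48 h in serum-free induction medium to eight half-log concentrations up to 100 uM in 0.5% DMSO, duplicates. Transcript measured by Fluidigm TaqMan qRT-PCR, normalized to ACTB, GAPDH, POLR2A; bidirectional fit versus DMSO.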

Read-out in experiment [17]: Peroxisomal acyl-coenzyme A oxidase 1 (ACOX1) gene, ACOX1 (gene 51)
Briefly: LTEA_HepaRG_ACOX1: Life Technologies and Expression Analysis (LTEA) Assay for Peroxisomal acyl-coenzyme A oxidase 1 (ACOX1) gene using HepaRG (AID 2283467). An outline of the steps: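 HepaRG cells, plated 48 h then switched to serum-free induction medium, were exposed in duplicate for 48 h to 8-point half-log concentrations up to 100 uM in 0.5% DMSO. ACOX1 mRNA was measured by qRT-PCR, normalized to ACTB/GAPDH/POLR2A, and fitted bidirectionally versus DMSO.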

Read-out in experiment [18]: Alkaline Phosphatase, Placental (ALPP) gene, ALPP (gene 250)
Briefly: LTEA_HepaRG_ALPP: Life Technologies and Expression Analysis (LTEA) Assay for Alkaline Phosphatase, Placental (ALPP) gene using HepaRG (AID 2283468). An outline of the steps:
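Using human liver HepaRG cells, chemicals are tested in duplicate over 48 h at half-log concentrations topping at 100 uM; phenobarbital 1 mM serves as induction control. ALPP mRNA change by qRT-PCR, bidirectional fit against vehicle.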

Read-out in experiment [19]: ABC Transporter (ABCC3), ABCC3 (gene 8714)
Kind of experiment: LTEA_HepaRG_ABCC3: Life Technologies and Expression Analysis (LTEA) Assay for ABC Transporter (ABCC3) using HepaRG (AID 2283462). An outline of the steps: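 Transcriptional change of ABCC3 in HepaRG after 48 h treatment, determined by qRT-PCR normalized to endogenous controls. Concentrations spanned eight half-log steps to 100 uM in 0.5% DMSO.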

Broad substrate specificity ATP-binding cassette transporter ABCG2 (Homo sapiens), sequence (Q9UNQ0 whole entry, looked up): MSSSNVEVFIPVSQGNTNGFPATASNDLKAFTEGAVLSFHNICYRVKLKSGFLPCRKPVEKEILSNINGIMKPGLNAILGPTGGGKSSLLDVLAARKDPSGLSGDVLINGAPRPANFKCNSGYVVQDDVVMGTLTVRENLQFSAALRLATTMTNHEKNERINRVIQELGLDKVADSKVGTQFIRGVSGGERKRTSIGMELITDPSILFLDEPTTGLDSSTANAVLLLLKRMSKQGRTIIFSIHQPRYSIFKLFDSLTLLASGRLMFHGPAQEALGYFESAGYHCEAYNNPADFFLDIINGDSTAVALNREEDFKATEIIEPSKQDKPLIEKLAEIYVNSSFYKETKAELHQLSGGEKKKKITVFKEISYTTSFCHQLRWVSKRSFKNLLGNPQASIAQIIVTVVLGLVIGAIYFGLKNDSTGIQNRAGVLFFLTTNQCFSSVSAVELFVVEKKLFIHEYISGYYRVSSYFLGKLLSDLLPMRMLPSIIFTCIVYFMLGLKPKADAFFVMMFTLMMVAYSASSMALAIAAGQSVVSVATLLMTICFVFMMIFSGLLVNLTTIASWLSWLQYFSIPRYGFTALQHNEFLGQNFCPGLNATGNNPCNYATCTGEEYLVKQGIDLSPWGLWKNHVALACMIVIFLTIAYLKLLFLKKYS

`C=C(C)C(=O)OCCC(F)(F)C(F)(F)C(F)(F)C(F)(F)C(F)(F)C(F)(F)F`: the result in experiment [1], in experiment [2], in [3], in [4], in [5] and in [7] was inactive. The molecule was classed as inactive in experiment [8], in [9], in [10], in [11], in experiment [12] and in [13]. For the same molecule, the result in experiment [14], in [15], in experiment [16], in [17] and in experiment [18] was inactive. In addition, the AC50 in [6] was 10.2 µM (active).

Turning to `O=C(OCCOCCOC(=O)c1ccccc1)c1ccccc1`, the molecule was classed as inactive in experiment [1], in [2], in [3], in experiment [4], in experiment [5] and in [7]. For the same molecule, the outcome in [8], in experiment [9], in experiment [10], in [11], in [12] and in experiment [19] was inactive. Moreover, the result in [13], in [14], in [15], in experiment [17] and in experiment [18] was inactive. Further, in [6], the half-maximal activity concentration (AC50) is 50 µM (active).

Take `CCCCCCCCCCCCN1CCCC1=O`: the result in experiment [1], in experiment [2], in [4], in [5], in [7] and in experiment [8] was inactive. Moreover, the result in [9], in experiment [10], in experiment [11], in experiment [12], in experiment [19] and in [13] was inactive. For the same molecule, the molecule was called inactive in experiment [14], in [15], in experiment [16], in experiment [17] and in experiment [18]. For the same molecule, the concentration at half-maximal activity (AC50) in experiment [6] was 68.2 µM (active).
